Pf Dd2 inh – inhibitors of Plasmodium falciparum Dd2 growth; P. falciparum Dd2 growth, SYBR Green, 72 h; stronger effect = lower value; activity change, % at 10 µM; hit rate 2.3% among 94,000; AID 1159554; in the data active = activity change below about -80%; inconclusive = no clear call, values can overlap the other calls
C diff growth – inhibitors of Clostridium difficile growth; Clostridium difficile clinical isolate growth, OD600, 24 h; stronger effect = lower value; AID 1259249; growth activity, negative = inhibition, % at 16 µg/mL (by protocol); hit rate 0.25% among 86,000;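 active = mean growth activity at or below -80% and every replicate also at or below -80%; inconclusive = mean at or below -80% but some replicate above -80%; inactive = mean growth activity above -80%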;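 note: 0% = DMSO wells and -100% = levofloxacin 16 µg/mL wells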
T cruzi growth-1 – blocks T. cruzi growth in NIH3T3 culture; T. cruzi beta-gal in NIH3T3, GalScreen luminescence, 90 h; inhibition, % at 8.34 µM; hit rate 5.9% among 77,000; AID 624255;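 active = mean inhibition above about 93%, with at least 55% of replicates each passing it, limit read from the data, passing the limit was not always enough; inconclusive = only one of those two conditions holds; inactive = neither condition holds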
T cruzi growth-2 – Trypanosoma cruzi proliferation inhibition; shares compounds with T cruzi growth-1; T. cruzi beta-gal in NIH3T3, GalScreen luminescence, 90 h; inhibition, % at 8.35 µM; hit rate 72% among 5,600;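 active = mean replicate inhibition above about 95% and at least 55% of replicates individually reaching it, limit read from the data; inconclusive = only one of the two criteria is met; inactive = neither criterion is met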
T cruzi growth-3 – inhibitors of T. cruzi proliferation; shares compounds with T cruzi growth-1; T. cruzi beta-gal in NIH3T3, GalScreen luminescence, 90 h; inhibition, % at 2.09 µM; hit rate 21% among 5,600; AID 651740;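 active = mean inhibition above about 95%, with at least 55% of replicates also reaching it, limit read from the data; inconclusive = meets just one of the two conditions; inactive = meets neither condition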;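 note: plate controls were neutral control median for no effect and positive control median for full effect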
3T3 cytotox – cytotoxicity in mouse NIH/3T3 fibroblasts; shares compounds with T cruzi growth-1; NIH/3T3 viability, CellTiter-Glo ATP luminescence, 90 h; cytotoxicity (signal decrease), % at 8.35 µM; hit rate 14% among 5,600;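 active = mean signal decrease across replicates above about 35% based on untreated-well scatter, with enough replicates individually passing, limit read from the data; inconclusive = no rule stated though some were filed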;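 note: 0% = median of neutral control wells and 100% = median of positive control wells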
3T3 cytotox 2 – kills mouse NIH/3T3 fibroblasts; shares compounds with T cruzi growth-1; NIH/3T3 viability, CellTiter-Glo ATP luminescence, 90 h; inhibition, % at 24.9 µM; hit rate 56% among 5,600;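 active = mean loss of cell viability signal at or above a set limit, and enough replicates individually reaching it; inconclusive = meets only the mean limit or only the replicate share; inactive = meets neither condition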;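 note: 0% = median of neutral control wells and 100% = median of positive control wells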
An asterisk follows results filed as active; ? = inconclusive; / = no result given. Sampled rows, rich in hits. Any-hit rate of the full collection: about 6.8%.

SMILES | Pf Dd2 inh | C diff growth | T cruzi growth-1 | T cruzi growth-2 | T cruzi growth-3 | 3T3 cytotox | 3T3 cytotox 2
CCC(=O)N1[C@@H]2c3ccc(-c4cccc(F)c4)c(=O)n3C[C@@H]2[C@@H](CO)[C@@H]1C(=O)N1CCCCC1 | 16 | -3 | / | / | / | / | /
C[C@H](CO)N1C[C@H](C)[C@@H](CN(C)C(=O)Nc2cccc3ccccc23)Oc2ccc(NC(=O)Nc3ccccc3)cc2CC1=O | -30 | -4 | -23 | / | / | / | /
O=C(CN1CCOCC1)N1CCCCN2[C@H](CO)[C@H](c3ccc(-c4ccccc4F)cc3)[C@@H]2C1 | 22 | -4 | 85 | / | / | / | /
C[C@H]1CCCCO[C@@H](CN(C)C(=O)Nc2ccc(F)cc2)[C@@H](C)CN([C@@H](C)CO)C(=O)c2cc(NC(=O)c3ccccc3)ccc2O1 | -65 | -6 | ? | ? | 26 | -4 | -2
COc1ccc(C#Cc2ccc([C@H]3[C@@H](CO)N4CCCCN(S(=O)(=O)c5ccccc5)C[C@H]34)cc2)cc1 | -73 | 60 | 101* | 98* | 76 | 25 | 104*
COc1ccc(-c2ccc3c(c2)O[C@@H](CN(C)C(=O)c2ccccc2F)[C@H](C)CN([C@H](C)CO)S3(=O)=O)cc1 | -74 | 1 | 114* | 105* | 67 | 40* | 70*
C[C@@H]1CN([C@@H](C)CO)C(=O)c2cc(NC(=O)Nc3ccccc3)ccc2O[C@H]1CN(C)C(=O)Nc1ccc2c(c1)OCO2 | 16 | / | 21 | / | / | / | /
CNC[C@@H]1OCCCC[C@@H](C)Oc2ccc(NC(=O)c3ccccc3)cc2C(=O)N([C@H](C)CO)C[C@@H]1C | 1 | 5 | 84 | / | / | / | /
C/C=C/c1ccc2c(c1)O[C@H](CN(C)C(=O)Nc1cccc(F)c1)[C@@H](C)CN([C@@H](C)CO)S2(=O)=O | -18 | 4 | 42 | / | / | / | /
C[C@H](CO)N1C[C@H](C)[C@H](CN(C)Cc2cccnc2)Oc2cc(C#CCN(C)C)ccc2S1(=O)=O | -20 | -1 | 91* | 95* | 77 | 24 | ?
C[C@@H]1CN([C@@H](C)CO)C(=O)c2cc(NC(=O)Nc3ccc(C(F)(F)F)cc3)ccc2O[C@@H](C)CCCCO[C@@H]1CN(C)C(=O)Nc1ccccc1 | -57 | 1 | / | / | / | / | /
Cn1cnc(S(=O)(=O)N2CCCCN3[C@@H](CO)[C@H](c4ccc(-c5ccccc5)cc4)[C@@H]3C2)c1 | 42 | -4 | 100* | -13 | 10 | 9 | 33*
C[C@@H]1CN([C@@H](C)CO)S(=O)(=O)c2ccc(C#C[C@@H](C)O)cc2O[C@@H]1CN(C)C(=O)C1CCCCC1 | -3 | 4 | 60 | / | / | / | /
C[C@@H]1CN([C@H](C)CO)C(=O)c2cc(-c3cccc(C#N)c3)cnc2O[C@H]1CN(C)C(=O)C1CCOCC1 | 38 | 1 | 26 | / | / | / | /
CNC[C@@H]1Oc2cc(C#CCC3CCCC3)ccc2S(=O)(=O)N([C@@H](C)CO)C[C@@H]1C | -66 | 30 | ? | 87 | 71 | 51* | 106*
CN(C)C(=O)C[C@H]1CC[C@H](NC(=O)Nc2cccc(F)c2)[C@@H](CO)O1 | 17 | 1 | / | / | / | / | /
Cc1noc(C)c1S(=O)(=O)Nc1ccc2c(c1)C(=O)N([C@@H](C)CO)C[C@H](C)[C@@H](CN(C)CC1CC1)O2 | -34 | 2 | 84 | / | / | / | /
CN(C)CCCNC(=O)C[C@H]1CC[C@@H]2[C@H](COC[C@H](O)CN2CC2CCCC2)O1 | / | -1 | ? | 70 | 17 | -3 | 17
COCC(=O)Nc1ccc2c(c1)[C@@H]1C[C@H](CC(=O)NCc3ccccc3)O[C@@H](CO)[C@@H]1O2 | -40 | 1 | / | / | / | / | /
CCCNC(=O)N1CC2(C1)CN(C(=O)COC)[C@H](CO)c1c2c2ccc(OC)cc2n1C | -7 | / | / | / | / | / | /
N#C[C@@H]1[C@H](c2ccccc2/C=C/c2ccccc2)[C@H](CO)N1S(=O)(=O)c1cccc(F)c1 | -27 | -6 | / | / | / | / | /
Cc1ccc(S(=O)(=O)Nc2ccc3c(c2)C(=O)N([C@@H](C)CO)C[C@H](C)[C@@H](CN(C)S(=O)(=O)c2ccc(C)cc2)OCCCC[C@@H](C)O3)cc1 | -44 | / | 102* | 105* | 73 | 7 | 5
N#C[C@@H]1[C@H](c2ccc(-c3cccnc3)cc2)[C@H](CO)N1C(=O)Nc1ccc(F)cc1 | -27 | 23 | 35 | / | / | / | /
